Source: PubChem (National Center for Advancing Translational Sciences (NCATS))
Most compounds without a hit are left out; they make up all but 12% or so of the library.
G9a block: inhibitors of human histone lysine methyltransferase G9a; Q96KQ7; G9a H3K9 monomethylation, AlphaScreen, 2 h; Potency, µM (series often up to 102 µM), most hits filed as inhibitors; actives 8.8% (n = 350,000); AID 504332; note: nearly all actives have a fitted effect of over 75% in size
Target sequence (Q96KQ7 913-1193 limits assumed): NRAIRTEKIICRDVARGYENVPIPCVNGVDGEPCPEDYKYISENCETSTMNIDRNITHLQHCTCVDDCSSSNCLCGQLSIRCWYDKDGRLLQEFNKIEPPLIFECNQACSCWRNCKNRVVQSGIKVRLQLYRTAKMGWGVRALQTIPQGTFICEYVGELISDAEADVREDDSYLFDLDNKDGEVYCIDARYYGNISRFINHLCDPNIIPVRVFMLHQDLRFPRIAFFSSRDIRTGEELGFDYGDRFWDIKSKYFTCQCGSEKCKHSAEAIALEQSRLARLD
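Signal arises when biotinylated H3K9 peptide, once monomethylated, bridges streptavidin donor and antibody-captured acceptor beads. Enzyme at 20 nM was preincubated 15 min with test compounds; peptide 500 nM and SAM 20 uM then reacted for 2 h.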
Sfp PPTase inh: blocks B. subtilis Sfp PPTase activity; Q9F4F7; Biochemical Sfp PPTase activity, qHTS; Potency, µM, hits mostly inhibitors; actives 3.5% (n = 310,000); AID 1490;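 note: the enzyme is Sfp with the accession as filed and its product quenches rhodamine fluorescence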
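Buffer: 50 mM Hepes-Na pH 7.6, 10 mM MgCl2, 0.01% Nonidet P-40, 0.01% BSA. Enzyme 15 nM, pre-exposed to compound 15 min; substrates then added and fluorescence change tracked over 30 min.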
JMJD2A Tudor inh: inhibitors of human JMJD2A Tudor domain | O75164 | AlphaScreen JMJD2A-Tudor / H3K4me3 peptide binding | Potency, µM (titrated, usually from 114 µM), usual class: inhibitors | actives 4.4% (n = 390,000); note: nearly all actives have a fitted effect of over 50% in size
BAZ2B block: BAZ2B (human) inhibition. Q9UIF8. Potency, µM (top dose mostly 114 µM), actives largely listed as inhibitors. AlphaScreen BAZ2B-H3K14Ac peptide displacement. actives 4.4% (n = 360,000). AID 504333; note: nearly all actives have a fitted effect of over 60% in size
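AlphaScreen displacement: compounds (up to 110uM) incubated 30 min at room temperature with a preformed 50 nM BAZ2B/50 nM biotinylated H3K14Ac peptide complex in PBS pH 7.4 with Tween-20. Donor and acceptor beads at 10 ug/mL final added, 20 min light-protected before reading.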
HP1b chromo inh: blocks HP1-beta chromodomain binding to methylated histone tails. Potency, µM (titrated, usually from 114 µM), hits mostly inhibitors. actives 0.56% (n = 390,000). P83916. AlphaScreen HP1-beta / biotin-H3K9me3 peptide binding; note: nearly all actives have a fitted effect of over 70% in size
Target sequence (P83916 whole entry, looked up): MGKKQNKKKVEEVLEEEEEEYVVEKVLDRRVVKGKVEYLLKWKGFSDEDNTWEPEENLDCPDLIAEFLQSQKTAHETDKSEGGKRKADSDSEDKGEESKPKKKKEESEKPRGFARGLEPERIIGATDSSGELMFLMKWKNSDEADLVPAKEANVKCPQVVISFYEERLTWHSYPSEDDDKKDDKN
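Compound inhibition of the preformed complex between 50 nM HP1-beta and 50 nM biotinylated H3K9me3 peptide was read by AlphaScreen. Buffer was PBS pH 7.4 with 0.01% Tween-20. Incubations ran 30 min at room temperature, with 10 ug/mL donor/acceptor beads.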
Numbers stand for hits; . = inactive; ? = inconclusive; / = not tested or not shown; [ ] = remark or other dose. Calls come from the whole dose curve; as a rule, active = well fitted curve in the direction sought with a large enough effect; inconclusive = small, poorly fitted or top-dose-only effect, or another doubt; inactive = no such curve, though single readings can be large; an effect the other way counts as inactive or inconclusive.

SMILES | G9a block | Sfp PPTase inh | JMJD2A Tudor inh | BAZ2B block | HP1b chromo inh
Cc1cc(C)n2nc(CC(=O)NNC(=O)c3ccc(N(C)C)cc3)nc2n1 | / | . | . | ? | .
CNC[C@H](CC1CCCCC1)NC[C@H](Cc1ccccc1)NCCC12CC3CC(CC(C3)C1)C2 | 44.7µM | 44.7µM | . | ? | .
Cc1c(CCC(=O)O)c(=O)oc2c(C)c3occ(-c4ccc(Cl)cc4)c3cc12 | ? | . | ? | 56µM | ?
CCc1cc(OCCOCCN(C)C)ccc1Cl | ? | . | 2.2µM | ? | ?
CCc1ccc2c(c1)c(=O)c(S(=O)(=O)c1ccc(F)cc1)cn2CC(=O)Nc1ccccc1OC | . | / | . | . | .
COc1cccc(NC(=O)c2oc3ccccc3c2NC(=O)COc2ccccc2C)c1 | . | / | . | . | .
COc1ccc(N2C(=O)CC(Cc3ccc(Br)cc3)C2=O)cc1 (centres undefined) | / | . | . | . | .
CN(C)C(=O)CNc1n[nH]c(=S)[nH]c1=O | . | 20µM | . | . | .
Cc1cc(Nc2ccccc2F)n2ncnc2n1 | 50.1µM | . | . | . | .
CCN1CCc2c(sc(NC(=O)Cc3ccccc3)c2C(N)=O)C1 | / | . | . | . | .
C[C@]12c3[nH]c4ccc(Cl)cc4c3CCN1C(=O)[C@@H](CC(=O)NCCN1CCOCC1)C[C@@H]2C(=O)N1CCCCC1 | / | / | . | / | .
CCOC(=O)c1cc2c(N)c(C(=O)c3ccc(Br)cc3)sc2[nH]c1=O | 50µM | 28µM | . | . | .
CCCCN(CC)CCNC(=O)CCn1cnc2onc(-c3ccc(F)cc3)c2c1=O | . | / | . | . | .
Cc1ccc(CNC(=O)C2CCC(=O)N(CC3CCCCC3)C2)o1 (centres undefined) | 44.7µM | . | . | . | .
Cc1ccc(Cl)cc1N1CCN(C(=O)Cn2c(-c3cccs3)cc3cc(F)ccc32)CC1 | . | / | . | . | .
CC1CC(C)(C)NC(=S)S1 (centres undefined) | 8.91µM | 50.1µM | . | . | .
CCNc1ncc2nc(-c3ccc(OC)cc3)c(=O)n(Cc3ccc(F)cc3)c2n1 | .[0.501 µM] | . | / | / | /
O=C(N/N=C\c1ccc([N+](=O)[O-])o1)c1cncc(Br)c1 | . | . | . | . | .
[O-]/C(=C(\C(=S)Nc1ccccc1F)[n+]1ccccc1)c1ccc(OC(F)F)cc1 | 50µM | ? | .[11.4 µM] | . | .
Nc1c(C(=O)OCC(=O)Nc2cccc([N+](=O)[O-])c2)[nH]c(=O)[nH]c1=O | / | / | 79µM | / | .
Cn1c(=O)c2c(SCC(=O)N3CCc4ccccc43)nc(-c3cccc(F)c3)nc2n(C)c1=O | . | / | . | . | .
CCN(C(=O)C(C)N1C(=O)/C(=C/c2cccs2)SC1=S)C1CCS(=O)(=O)C1 (centres undefined) | 45µM | . | . | ? | .
NS(=O)(=O)c1ccc(CNC(=O)c2ccccc2SCC(=O)N2CCCC2)cc1 | 35µM | / | . | . | .
CCOc1ccc(C(=S)N2CCCC2)cc1OCC | 10µM | 56µM | . | . | .
O=C(CCN1C(=O)/C(=C/c2ccccc2)SC1=S)NC1CCS(=O)(=O)C1 (centres undefined) | . | . | . | . | .
SMILES | G9a block | Sfp PPTase inh | JMJD2A Tudor inh | BAZ2B block | HP1b chromo inh
COCCn1c(SCCCc2ccccc2)nc2c1c(=O)[nH]c(=O)n2C | 50µM | . | . | . | .
COc1ccc(C2=NC(c3ccc(Cl)cc3)C(c3ccc(Cl)cc3)N2C(=O)N2CCNC(=O)C2)c(OC(C)C)c1 (centres undefined) | / | . | / | / | /
Cc1cc2c(s1)c1cnn(Cc3c(F)cccc3C(F)(F)F)c(=O)c1n2C | / | / | . | / | /
CCCCN1C(=O)C(O)=C(C(C)=O)C1c1ccc(OC)cc1OC (centres undefined) | ? | . | 50.1µM | 50.1µM | .
COc1cccc(OC)c1C(=O)Nc1ccccc1N1CCCCC1 | . | . | ? | . | .
NC(=O)c1c(NC(=O)COC(=O)c2ccc(O)c(Cl)c2)sc2c1CCCC2 | / | / | . | / | .
CCCCOC1(c2ccccc2)NC(=S)NN=C1c1ccccc1 (centres undefined) | 44.7µM | . | / | . | /
c1cncc(CSc2nnc3ccc(-c4ccco4)nn23)c1 | . | . | . | . | .
CN(CCOc1ccccc1)CC(=O)Nc1ccc(Cl)c(S(=O)(=O)N(C)C)c1 | 8.9µM | 56µM | 2.8µM | / | .
NC(=O)c1cccc2ccccc12 | / | . | . | . | .
CCOC(=O)c1c(NC(=O)c2cc(-c3cccc(Cl)c3)on2)sc(C)c1C | 12.6µM | / | . | . | .
CC(C)C(=O)Nc1cccc(N2CCN(CCCN3C(=O)C4CCCCN4C3=O)CC2)c1 (centres undefined) | / | / | 79µM | / | .
COc1ccc(CCNC(=O)c2c(C)oc3ncn(CC(C)C)c(=O)c23)cc1OC | . | / | . | . | .
Cc1cnc(NC(=O)C2COc3ccccc3O2)s1 (centres undefined) | 35µM | . | ? | ? | .
O=C(c1ccccc1)c1ccccn1 | . | . | . | . | .
NNc1ccc2c(C(F)(F)F)cc(C(F)(F)F)nc2n1 | 35µM | 56µM | . | . | .
O=C(NCCCN1CCOCC1)c1ccc2c(c1)N(Cc1c(F)cccc1Cl)C(=O)c1ccccc1S2 | 35µM | . | ? | ? | .
COc1ccc(C)cc1NC(=O)c1ccc(OC(F)F)cc1 | . | . | . | . | .
O=C(O)C1CCN(Cc2ccccn2)CC1 | 25µM | . | ? | ? | .
Cn1cccc1Cc1nnc(SCC(N)=O)n1CCc1ccccc1 | 44.7µM | . | . | . | .
O=C(Nc1cccc2cccnc12)c1ccc(-c2cccc(Cl)c2)o1 | . | / | . | . | .
O=C(O)C1CCCCC1C(=O)Nc1cccc2ccccc12 (centres undefined) | 11µM | . | . | . | .
CC1CCCC/C1=N\NC(=S)Nc1ccccc1 (centres undefined) | 32µM | ? | ? | ? | .
Cc1csc2c(=O)sc(NC(=O)c3ccco3)nc12 | 50.1µM | 56.2µM | . | . | .
O=C(c1ccc(F)cc1)C1CCN(Cc2ccc(F)cc2)CC1 | . | . | . | . | .
SMILES | G9a block | Sfp PPTase inh | JMJD2A Tudor inh | BAZ2B block | HP1b chromo inh
COCCn1c(CCc2ccccc2)n[nH]c1=S | . | . | ? | . | .
CCC(=O)N1CCc2cc(Br)cc(S(=O)(=O)CCC(=O)N3CCN(c4cc(C)ccc4C)CC3)c21 | ? | / | . | ? | .
COc1ccc(-c2ccc3c(N)c(C(=O)Nc4cccc(C)c4)sc3n2)cc1 | . | / | . | . | .
COC1/C=C/OC2(C)Oc3c(C)c(O)c4c(O)c(c(/C=N/N5CCN(C)CC5)c(O)c4c3C2=O)NC(=O)/C(C)=C/C=C/C(C)C(O)C(C)C(O)C(C)C(OC(C)=O)C1C (centres undefined) | / | . | / | / | /
O=C(Cn1ncn2c(cc3ccccc32)c1=O)NCc1ccco1 | ? | 22µM | ? | 50µM | .
COc1ccc(NC(=O)CN(C)C(=O)c2ccc3ccccc3n2)cc1 | / | / | . | / | .
